“And” between values parts separate entries of the source, which are not always exact repeats. Equal values may be shown once. About 79,000 compounds went through this panel and 15% of them were active in at least one assay; those are over-represented in the sample as a whole. The source made the active and inactive calls. Rule as the data show it: active = growth inhibition above about 70%; inactive = the rest.
Key:
[1] = NCI Yeast Anticancer Drug Screen. Data for the rad50 strain (AID 155);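 also: 0% = growth of vehicle-only cultures of the same strain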; conditions: S. cerevisiae rad50 strain growth inhibition, stronger effect = higher value; at 50.0 µM unless noted
Method in brief: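 Growth of the mutant yeast was measured after compound exposure and referenced to vehicle-treated cultures.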

[2] = NCI Yeast Anticancer Drug Screen. Data for the mec2-1 strain (AID 157); conditions: S. cerevisiae mec2-1 strain, stronger effect = higher value; at 50.0 µM unless noted
Method in brief: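 Compounds were applied to mec2-1 yeast cells. Their growth was then compared with that of vehicle-treated cultures to give growth inhibition.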

[3] = NCI Yeast Anticancer Drug Screen. Data for the sgs1 mgt1 strain (AID 161);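 also: 0% = growth of cultures given vehicle only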; conditions: S. cerevisiae sgs1 mgt1 strain, stronger effect = higher value; at 50.0 µM unless noted
Method in brief: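 Percent growth inhibition was derived by comparing compound-exposed mutant yeast with vehicle-exposed cultures. The strain carries alterations in DNA damage repair.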

[4] = NCI Yeast Anticancer Drug Screen. Data for the cln2 rad14 strain (AID 165);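 also: 0% = growth equal to vehicle treated cultures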; conditions: S. cerevisiae cln2 rad14 strain, stronger effect = higher value; at 50.0 µM unless noted
Method in brief: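 Strain: cln2 rad14 yeast, altered in cell cycle control and DNA damage repair. Read-out: growth inhibition vs vehicle.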

[5] = NCI Yeast Anticancer Drug Screen. Data for the bub3 strain (AID 167); conditions: S. cerevisiae bub3 mutant strain, stronger effect = higher value; at 50.0 µM unless noted
Method in brief: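 Whole-cell yeast assay. The mutant strain was incubated with compounds, and growth inhibition was determined by comparison with vehicle-treated cells.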

[6] = NCI Yeast Anticancer Drug Screen. Data for the mlh1 rad18 strain (AID 175); conditions: S. cerevisiae mlh1 rad18 strain growth inhibition, stronger effect = higher value; at 50.0 µM unless noted
Method in brief: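 A repair-deficient yeast strain is exposed to test compound, and growth is scored relative to vehicle-treated controls.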

Measured: growth inhibition

CCOC(=O)C1C(=O)CC(C)(O)C(C(=O)OCC)C1c1ccc(OC)cc1 (stereo not given)
inactive: [1] -27.4% | [2] 2.55% | [3] 8.65% | [4] -5.95% | [5] -2% | [6] 21.8%

CC(=O)Nc1cccc(N=Cc2ccc(N(CCOS(C)(=O)=O)CCOS(C)(=O)=O)cc2C)c1
inactive: [3] 40.4% | [4] 22.9% | [5] 13.8%
active: [1] 73.8% | [2] 70.5% | [6] 93.2%

NC(=O)C1OCOC2C(CO)OCOC12 (stereo not given)
inactive: [1] -1.9% | [2] -14.4% | [3] -3% | [4] -52.1% | [5] -7.4% | [6] -6.15%

NC(=O)N/N=C/c1ccc([N+](=O)[O-])cc1
inactive: [1] 7.35% | [2] -2.6% | [3] -6.55% | [4] -24.1% | [5] 15.9% | [6] -4.2%

Cc1ccc(NC(=S)N2CCCC(C)C2)cc1C (stereo not given)
inactive: [1] -1.15% | [2] -9.85% | [3] 6.15% | [4] -7.3% | [5] 6.15% | [6] -23.6%

C=C1C=C2CCC3C(CCC4(C)C(C(C)CCCC(C)C)CCC34)C2(C)CC1 (stereo not given)
inactive: [2] 57.6% | [4] 60.6% | [5] 28.2%
active: [1] 82.5% | [3] 84.9% | [6] 74.2%

C=CC(=O)OCCOCCCC
inactive: [1] 8.75% | [2] 5.4% | [3] -4.7% | [4] -21.9% | [5] -15.1% | [6] 4.85%

Clc1cccc(NC2=NCCN=C(Nc3cccc(Cl)c3Cl)SS2)c1Cl
inactive: [1] 8.6% | [2] -17.5% | [3] -0.75% | [4] 5.85% | [5] 3.75% | [6] 6.55%

Cc1cc(C)nc(NS(=O)(=O)c2ccc(NC(=O)NC(F)(F)F)cc2)n1
inactive: [1] -41% | [2] -30.2% | [3] -63% | [4] 15.8% | [5] 26.9% | [6] -23.9%

NC(=O)c1ncc(Cl)cc1Cl
inactive: [1] 21.1% | [2] 2.5% | [3] 14.3% | [4] 5.8% | [5] 0.55% | [6] 25.1%

Cc1nc2ccccc2c(=O)n1NC(=O)Cc1ccccc1
inactive: [1] -22.6% | [2] -11.1% | [3] -7.45% | [4] 2.2% | [5] -12.4% | [6] -23.1%

CC(=O)c1ccccc1NC=O
inactive: [1] -7.55% | [2] -10.2% | [3] -12.1% | [4] -40.9% | [5] -15.3% | [6] 4.15%

O=C(/C=C/c1ccc(-c2ccccc2)cc1)c1ccccc1
inactive: [1] -16.7% | [2] -24.8% | [3] 7.75% | [4] -3.3% | [5] -20.6% | [6] -17.6%

COc1cc(OC)c(NC(=O)C2=C(C)NC(C)=C(C(=O)Nc3cc(Cl)c(OC)cc3OC)C2c2cccc([N+](=O)[O-])c2)cc1Cl
inactive: [1] 9.25% | [2] 23.9% | [3] 22.9% | [4] 36.1% | [5] 14.4% | [6] 3.7%

Nc1cccc(OCCCCCOc2cccc(N)c2)c1
inactive: [1] -35.1% | [2] -40.3% | [3] -5.75% | [4] 6.6% | [5] -34.5% | [6] -20.4%

COc1cccc(C)c1NC(=O)NCCCl
inactive: [1] 17.6% | [2] 1.05% | [3] 13.2% | [4] -25.2% | [5] 12.1% | [6] 5.05%

CCN(CC)c1ccc2cc(-c3csc(-c4ccc(N(C)C)cc4)n3)c(=O)oc2c1
inactive: [1] 26.5% | [2] 12.7% | [3] -5.25% | [4] 16.9% | [5] -13.1% | [6] -20.3%

O=C(O)c1cc([N+](=O)[O-])c(O)c2ccccc12
inactive: [1] 9.15% | [2] 2.8% | [3] 6.1% | [4] -22.1% | [5] -16.1% | [6] 21.8%

CCOC(=O)/C(C#N)=C/c1ccccc1Cl
inactive: [1] 12.1% | [2] -6.3% | [3] -30.6% | [4] 16.1% | [5] -20.1% | [6] 6.35%

CCCCCCCCC(O)C#CC(O)CCCCCCCC (stereo not given)
inactive: [1] -18% | [2] -20.9% | [3] -5.6% | [4] -12.9% | [5] -12.6% | [6] -8.85%

Nc1cc2c(cc1[N+](=O)[O-])-c1ccc(Cl)cc1C2=O
inactive: [1] 58.5% | [2] -2.45% | [3] 1.45% | [4] 7.5% | [5] -1.95% | [6] 41.2%

BrC1(Br)C2CCCCCCC21 (stereo not given)
inactive: [1] -26.6% | [2] 4.85% | [3] 3.15% | [4] -6.6% | [5] -21.1% | [6] -29.7%

COc1ccc(CC(C)NN)cc1 (stereo not given)
inactive: [2] 56.7% | [3] 50.2%
active: [1] 93% | [4] 95.7% | [5] 99.2% | [6] 98.5%

COc1cccc(C)c1C(=O)O
inactive: [1] -4.05% | [2] 1.7% | [3] 5.7% | [4] -20.1% | [5] -32% | [6] -5.4%

Nc1nc(Cl)cc(NCCO)n1
inactive: [1] -1.15% and -5.05% | [2] -36.6% and 7% | [3] -39.5% and 20.7% | [4] -7.85% and -0.25% | [5] -21.1% and 4.8% | [6] 1.8% and 43.4%

O=C1CN(c2cccc(Cl)c2)C(=O)CN1/N=C/c1ccco1
inactive: [1] 18.9% | [2] -14.5% | [3] 18% | [4] 12.7% | [5] 23.8% | [6] 22.1%

CCCCOC(=O)CC(O)C(=O)OCCCC (stereo not given)
inactive: [1] 39.1% | [2] -4.45% | [3] -17.5% | [4] -61.2% | [5] -29.9% | [6] -11%

CC12C(=O)C(C(c3ccccc3)=C1c1ccccc1)C1C(=O)OC(=O)C12 (stereo not given)
inactive: [1] -6.8% | [2] 2.8% | [3] -0.15% | [4] -1.6% | [5] -11.9% | [6] -6.65%

COc1cccc2c1C(=O)c1c(O)c3c(c(O)c1C2=O)CC1(O)CC3OC1(C)OC (stereo not given)
inactive: [1] 1.2% | [2] 9.1% | [3] -19.2% | [4] 24.2% | [5] -1.35% | [6] 2.65%

CC(=O)Cc1cc(-c2cc(CC(C)=O)nc(N)n2)nc(N)n1
inactive: [1] 1.85% | [2] 13.3% | [3] 12.7% | [4] 15.2% | [5] 1% | [6] 20.4%

CCOc1ccc2c(c1)S(=O)(=O)OC2=O
inactive: [1] -11.1% | [2] 0.6% | [3] 7% | [4] 25.6% | [5] 5.2% | [6] 2.35%

CC(C)N(C(=S)S)C(C)C
inactive: [1] 9.5% | [2] 4.95% | [3] 16.6% | [4] -0.65% | [5] -26.4% | [6] -19.2%

Cc1nc2cnc(=Nc3ccccc3)nc-2n(-c2ccccc2)c1C
inactive: [1] -1.15% | [2] -1.55% | [3] -0.65% | [4] 56.9% | [5] 5.15% | [6] -7.9%

O=C1C=C(Nc2ccccc2)c2ccccc2C1=O
inactive: [1] -1.15% and 24.4% | [2] 16.4% and -8.6% | [3] 11.4% and 25.4% | [4] -14.5% and 19.9% | [5] 33.9% and 14.1% | [6] 15.2% and 12.2%

Nc1ncnc2c1c(-c1ccc(Cl)cc1)cn2-c1ccc(I)cc1
inactive: [1] 2.45% | [2] 2.45% | [3] -17.2% | [4] -7.4% | [5] -1.1% | [6] 7%

O=C(O)c1cc(Cl)cc(C(=O)O)n1
inactive: [1] -19.4% | [2] -1.75% | [3] -11.8% | [4] 16.1% | [5] 4.65% | [6] -1.7%

O=C(O)C1Oc2cc3ccccc3cc2O1
inactive: [1] 30.4% | [2] 16.4% | [3] 19.8% | [4] 20.3% | [5] 23.1% | [6] 24.5%

O=C(O)c1ccc(/C=N/N=C2c3ccccc3-c3ccccc32)cc1
active: [4] 72.1%
inactive: [1] 66.6% | [2] 35.5% | [3] 41% | [5] -4.5% | [6] 64.2%

Cc1cc(C)c2nccc(NCCCN(C)C)c2c1[N+](=O)[O-]
inactive: [1] 5.65% | [2] 5% | [3] -1.8% | [4] 5.35% | [5] -10.8% | [6] -78.5%

C/C(=C\c1ccccc1)c1ccccn1
inactive: [1] -2.25% and -1.9% | [2] -4.6% and -17.4% | [3] -6.25% and 10.8% | [4] -68.8% and -22.6% | [5] -19.1% and 15.2% | [6] -7.4% and 8.3%

— PubChem BioAssay (NCI)
